Reference: article PMC5540273 (PLoS ONE, 2017)

Tests used:
Conditions in all cases: concentration: 1 μM, replicates: in singlicate; n = 1
ERK5 = system: T1, ERK5
T1 construct: gene MAPK7

ERK8 = system: T2, ERK8
T2 construct: gene MAPK15

ERN1 = system: ERN1
FAK = system: T3, FAK
T3 construct: gene PTK2

FER = system: FER
FES = system: FES
FGFR1 = system: FGFR1
FGFR2 = system: FGFR2
FGFR3 = system: FGFR3
FGFR4 = system: FGFR4
FGR = system: FGR
FLT1 = system: FLT1
FLT3-autoinhibited = system: FLT3-autoinhibited
FLT3 = system: FLT3
FLT4 = system: FLT4
FRK = system: FRK
FYN = system: FYN
GAK = system: GAK
GCN2(Kin.Dom.2,S808G) = system: T4, GCN2(Kin.Dom.2,S808G)
T4 construct: gene EIF2AK4

GRK1 = system: GRK1
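Further: KINOMEscan kinase panel screen.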

SMILES	%Inh (ERK5)	%Inh (ERK8)	%Inh (ERN1)	%Inh (FAK)	%Inh (FER)	%Inh (FES)	%Inh (FGFR1)	%Inh (FGFR2)	%Inh (FGFR3)	%Inh (FGFR4)	%Inh (FGR)	%Inh (FLT1)	%Inh (FLT3-autoinhibited)	%Inh (FLT3)	%Inh (FLT4)	%Inh (FRK)	%Inh (FYN)	%Inh (GAK)	%Inh (GCN2(Kin.Dom.2,S808G))	%Inh (GRK1)
Nc1ncnc2c1ncn2-c1cccc2ccccc12 [SKF-97184]	0%	9%	0%	0%	0%	0%	12%	0%	0%	0%	6%	0%	0%	0%	10%	0%	0%	0%	0%	31%
COc1cc2ncn(-c3cc(OCc4ccncc4)c(C(N)=O)s3)c2cc1OC [GSK336313]	0%	0%	23%	0%	24%	0%	0%	0%	7%	2%	28%	19%	0%	0%	17%	0%	35%	17%	0%	0%
Cc1nc(N(C)[C@H]2CN(C(=O)CC#N)CC[C@H]2C)c2cc[nH]c2n1	7%	1%	12%	0%	0%	9%	1%	6%	0%	0%	6%	0%	0%	5%	15%	0%	2%	0%	0%	0%
COc1ccc(-c2cc3c(C)nc(N)nc3n([C@H]3CC[C@H](OCCO)CC3)c2=O)cn1	12%	0%	0%	0%	13%	1%	7%	0%	0%	0%	14%	11%	0%	0%	0%	0%	0%	0%	0%	0%
Fc1cccc(CSc2nnc(-c3ccc4c(c3)CCO4)o2)c1	0%	3%	14%	0%	0%	0%	0%	0%	0%	6%	0%	0%	23%	0%	15%	15%	3%	3%	4%	7%
Nc1nccc2scc(-c3ccc4c(c3)CCN4C(=O)Cc3ccccc3)c12 [GSK2576924]	10%	0%	15%	0%	16%	0%	0%	0%	27%	7%	22%	22%	3%	0%	21%	0%	33%	0%	0%	4%
Nc1nc(N)c2nc(-c3ccccc3)[nH]c2n1 [SKF-12778]	0%	41%	11%	6%	14%	0%	16%	32%	21%	12%	30%	18%	7%	8%	22%	8%	0%	30%	23%	5%
COc1cccc(-n2cnc3c(N)ncnc32)c1 [SKF-97416]	0%	8%	43%	4%	0%	4%	7%	0%	0%	0%	0%	0%	9%	28%	0%	0%	0%	26%	8%	24%
O=C(Nc1n[nH]c2nc(-c3ccccc3)c(Cl)cc12)C1CC1 [SB-734909]	0%	0%	24%	0%	0%	0%	0%	4%	5%	0%	13%	9%	16%	2%	0%	0%	0%	0%	0%	37%
COc1cccc(C2=C(Nc3cccc(C(=O)O)c3)C(=O)NC2=O)c1 [SB-390770]	0%	36%	0%	3%	40%	0%	50%	71%	48%	14%	14%	13%	5%	0%	25%	2%	29%	21%	0%	14%
Nc1nc(-c2ccccc2F)c(-c2ccnc3ccccc23)s1 [GW560459]	0%	0%	0%	0%	13%	0%	0%	0%	0%	75%	7%	30%	0%	25%	0%	0%	39%	79%	6%	0%
Cc1nn2c(=O)cc(N3CCOCC3)nc2n1Cc1cccc(Cl)c1Cl [GSK2342769]	0%	18%	0%	0%	14%	6%	1%	30%	15%	5%	24%	27%	9%	0%	34%	0%	0%	1%	3%	3%
Cc1c(Cn2c(C)nn3c(=O)cc(N4CCO[C@H](C)C4)nc23)cccc1C(F)(F)F [GSK2373690]	0%	0%	10%	0%	20%	0%	5%	1%	18%	3%	0%	22%	0%	0%	0%	35%	14%	52%	3%	0%
Cc1ccc(Oc2ccc(Nc3ncnc4cc[nH]c34)cc2C)cn1	5%	0%	21%	8%	15%	23%	10%	0%	4%	11%	29%	92.5%	23%	3%	0%	12%	0%	10%	0%	9%
COc1cc(Nc2nccc(N3CCC(NC(=O)C(C)c4ccc(Cl)cc4)C3)n2)cc(OC)c1OC (centres unmarked) [GSK1379757]	0%	0%	0%	0%	2%	18%	0%	45%	2%	0%	26%	40%	0%	25%	7%	0%	0%	0%	0%	0%
CCn1c(-c2ccoc2)nc2cnccc21 [SB-733887]	0%	0%	0%	0%	20%	0%	0%	0%	0%	20%	10%	9%	65%	0%	10%	0%	47%	0%	0%	0%

SMILES	%Inh (ERK5)	%Inh (ERK8)	%Inh (ERN1)	%Inh (FAK)	%Inh (FER)	%Inh (FES)	%Inh (FGFR1)	%Inh (FGFR2)	%Inh (FGFR3)	%Inh (FGFR4)	%Inh (FGR)	%Inh (FLT1)	%Inh (FLT3-autoinhibited)	%Inh (FLT3)	%Inh (FLT4)	%Inh (FRK)	%Inh (FYN)	%Inh (GAK)	%Inh (GCN2(Kin.Dom.2,S808G))	%Inh (GRK1)
Cn1c(=O)c(F)c(Nc2ccc(I)cc2F)c2c(=O)n(OC[C@H](O)CO)cnc21	24%	16%	0%	30%	10%	9%	23%	4%	0%	12%	32%	0%	0%	0%	10%	0%	14%	11%	0%	9%
CCS(=O)(=O)c1ccc(OC)c(Nc2ncc(-c3ccc(F)cc3)o2)c1.Cl [GW591947]	0%	0%	8%	0%	29%	0%	3%	0%	0%	12%	0%	26%	0%	0%	6%	0%	9%	0%	16%	0%
Nc1n[nH]c2ncc(-c3ccccc3)cc12 [SB-517081]	0%	0%	9%	0%	0%	0%	0%	0%	2%	18%	28%	7%	49%	72%	0%	15%	26%	70%	52%	0%
CC(C)(C)c1ccc(C(=O)Nc2cn3cc(-c4ccccc4)ccc3n2)cc1	0%	20%	26%	0%	0%	0%	0%	1%	7%	0%	0%	0%	0%	35%	0%	10%	0%	0%	8%	25%
Cc1nnc(-c2ccc(C)c(-c3ccc(C(=O)O)cc3)c2)o1 [GW608005]	0%	20%	5%	0%	0%	0%	5%	0%	0%	0%	12%	20%	4%	0%	12%	0%	10%	5%	0%	0%
Nc1n[nH]c2nnc(-c3ccccc3)c(-c3ccccc3)c12 [GW554060]	0%	50%	7%	0%	21%	0%	4%	25%	32%	1%	7%	20%	0%	8%	0%	5%	2%	1%	8%	0%
O=c1cc(N2CCOCC2)nc2n(Cc3ccc(F)c(Cl)c3)ccn12 [GSK2297099]	2%	0%	0%	0%	0%	0%	0%	0%	0%	0%	25%	10%	2%	0%	0%	0%	56%	1%	2%	0%
COc1cc2nccc(Nc3ccc(OCc4ccc(NC(C)=O)cc4)cc3)c2cc1OC.Cl [GW440135]	0%	25%	0%	0%	4%	8%	4%	47%	26%	0%	29%	83%	0%	73%	92.4%	7%	1%	7%	4%	22%
COc1cc(Nc2ccnc3ccc(C(F)(F)F)cc23)cc(OC)c1OC [GW577382]	0%	0%	0%	0%	21%	2%	16%	25%	3%	11%	30%	9%	0%	0%	3%	19%	30%	86%	9%	17%
CN1C(=O)C(Nc2cc(Cl)c(O)c(Cl)c2)=C(c2ccc(Cl)cc2)C1=O [SB-404321]	0%	0%	0%	0%	0%	0%	0%	0%	9%	0%	0%	0%	0%	0%	0%	0%	0%	0%	6%	0%
O=C1NC(=O)C(c2ccccc2)=C1Nc1cccc(O)c1 [SB-390534]	0%	0%	0%	0%	0%	0%	11%	0%	10%	1%	0%	2%	5%	26%	0%	0%	0%	11%	0%	13%
COc1ccc(CNC(=O)NC2CCN(c3ccnc(Nc4ccc(F)cc4)n3)C2)cc1 (centres unmarked) [GSK1379706]	0%	0%	0%	4%	25%	0%	0%	15%	22%	15%	19%	21%	0%	16%	0%	14%	20%	19%	4%	5%
C[C@@H]1CC[C@H](C(=O)NC2CCCCC2)CN1c1cc(-c2ccc3c(N)n[nH]c3c2)nc(N)n1 [GSK2291363]	0%	1%	17%	0%	41%	0%	4%	8%	17%	12%	27%	35%	9%	9%	14%	19%	21%	17%	0%	0%
COc1ccc(-c2cc3c(C)nc(N)nc3n([C@H]3CC[C@H](O)CC3)c2=O)cn1	0%	0%	0%	0%	0%	0%	0%	0%	0%	0%	0%	0%	0%	0%	0%	0%	0%	0%	0%	0%
CN1C(=O)C(Nc2ccccc2)=C(c2ccccc2)C1=O [SB-300079]	0%	2%	17%	0%	0%	0%	0%	0%	0%	0%	0%	0%	0%	0%	0%	0%	0%	0%	6%	26%
